These results are taken from PubChem BioAssay AID845 (Columbia University Molecular Screening Center, 2007).

The whole screen tested about 94,000 compounds, of which about 390 (0.41%) were called active. This excerpt belongs to a sample that is enriched for actives. A number with no mark means an inactive call.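 Rule for the calls: active = cell count reduction more than 3 SD above the screen-wide mean (cut at about 70% in these data); inactive = the rest.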

This experiment can be described thus: cytotoxicity in IL-1B stimulated HUVEC, primary screen, cytotoxicity control for IL-1B NFkB translocation project, imaging, Hoechst nuclear count, IL-1B stimulus (AID 845).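 Note: normalized per plate to untreated control cells as the no-loss baseline.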 The settings on record: HUVEC cell count loss, at 2 µM, stronger effect = higher value.
As to `Cc1ccc(CNC(=O)CCNS(=O)(=O)c2cccc3nonc23)cc1`, the cell count reduction was 1.4%.
In the case of `O=C(NC(=O)c1ccccc1)NC(=O)c1ccccc1`, the cell count reduction is 15.2%.
Regarding `CCCCC(=O)N/N=C(\C)CC(=O)Nc1cc(Cl)ccc1OC`, the cell count reduction is 26.4%.
In the case of `CCC1(C)Cc2c(sc3nnn(CC(=O)Nc4ccc(Cl)cc4)c(=O)c23)CO1` (configuration not stated) it was -70.1%; in that of `Cc1ccc(N(NC(=O)C(C)(C)O)C(=O)c2ccccc2)cc1C`, 6.7%; in that of `O=C(CSc1nnnn1C1CCCC1)Nc1ccc2c(c1)OCCO2`, -2.1%.
On to `O=C(CSc1nc(C2CC2)nc2ccccc12)Nc1ccc2c(c1)OCCO2`, for which the cell count reduction is -22.6%.
In the case of `O=C(CSc1nc2ncccc2[nH]1)Nc1ccc2c(c1)OCCO2` it was 89.4% (active).
In the case of `COc1ccc(C2=Nc3cc(C)ccc3OC2)cc1` it was -0.6%; in that of `CC1(C)CC(=O)C=C(NCCN2CCNCC2)C1`, 1.4%; in that of `CC1(C)CC(=O)C=C(NCCCN2CCCC2=O)C1`, 80.6% (active).
In the case of `CC1(C)CC(=O)C=C(NCCCNC2CCCCC2)C1` it was -6.9%; in that of `CCN1CCCC1Cn1cnc2c([nH]c3cc(OC)ccc32)c1=O` (configuration not stated), -4.3%.
With `O=C(OCC#CCSc1nnc(-c2ccncc2)o1)c1sc2ccccc2c1Cl`, the cell count reduction is -23.8%.
Then `O=C(O)COc1ccc(-c2nccc(-c3cccs3)n2)cc1`, with -10.6%; and `CC(C)(CNC(=O)c1cc(=O)[nH]c2ccccc12)N1CCOCC1`, with -104%.
Then `C=C(C)CSc1nnc(-c2ccc(C)cc2)n1N`, with 3.8%; and `COc1ccc(NC(=O)Cn2c(=O)n(Cc3ccco3)c(=O)c3ccccc32)cc1`, with 6.6%; and `CC(=O)Nc1ccc(C(=O)CSc2nnc(Cc3ccccc3)o2)cc1`, with -22.8%.
As to `O=C(CSc1nnc(Cn2cnc3ccccc32)o1)c1ccccc1`, the cell count reduction was 92.1% (active).
For `O=C(CSc1nnc(-c2c[nH]c3ccccc23)o1)c1ccccc1`, the cell count reduction is -13.9%.
In the case of `ONC(=Nc1ccc(Cl)cc1)c1ccccc1Cl` it was 6.7%.
Regarding `CCOC(=O)c1sc(NC(=O)CSc2nc(C)cc(C(F)(F)F)n2)c(C#N)c1C`, the cell count reduction is 10.7%.
Turning to `CCc1ccccc1NC(=O)CN(C)S(=O)(=O)c1ccc2c(c1)c(=O)n(C)c(=O)n2C`, the cell count reduction is 11.6%.
In the case of `Clc1cccc(N=C2NN=C(c3ccc4c(c3)OCCO4)CS2)c1` it was 12.3%; in that of `Cc1c(Br)cc(C(=O)N2CCCCCC2)c(C)c1C`, -25.3%.
On to `COc1ccc(C(=O)N2CCc3cc(OC)c(OC)cc3C2c2cccc([N+](=O)[O-])c2)cc1` (configuration not stated), for which the cell count reduction was 5.9%.
As for `c1cncc(-c2nnc3n2C2(CCCCC2)Cc2ccccc2-3)c1`, the cell count reduction was -33.1%.
Then `c1ccc(C2CCC(N3CCC(N4CCCCC4)CC3)CC2)cc1` (configuration not stated), with 11.9%.
Then `CSc1nnc2c(n1)OC(c1cn(C)c3ccccc13)N(C(C)=O)c1ccccc1-2` (configuration not stated), with 90.8% (active); and `CSc1nnc2c(n1)OC(c1ccsc1)N(C(C)=O)c1ccccc1-2` (configuration not stated), with -22.1%; and `CCN(CC)CCNC(=O)C1c2ccccc2C(=O)N(C)C1c1cn(C)c2ccccc12` (configuration not stated), with 0.9%.
Then `N#CCCn1ncc2ccccc21`, with -33.3%.
`N#CCCn1cnc2ccccc21`: the cell count reduction was 84.1% (active).
For `COCCOCCn1cnc2ccccc21`, the cell count reduction is 11%.
Then `Cc1ccsc1/C=C1\SC(N2CCOCC2)=NC1=O`, with 17%.
As for `COc1ccc(CN2CCCCC2C)cc1OC` (configuration not stated), the cell count reduction is -72.7%.
Then `Cc1cccc(CCNS(=O)(=O)c2ccc(S(=O)(=O)NC3CCCC3)cc2)c1`, with -6.4%; and `CCOc1ccccc1NC(=O)C1CCCN(C(=O)Nc2ccccc2)C1` (configuration not stated), with -30.5%.
Then `N=c1oc2ccccc2cc1C(=O)N/N=C/c1ccccc1`, with 23.4%; and `CCOc1ccc(NC(=O)Nc2cc(C)ccc2OC)cc1`, with -41.8%; and `COc1ccc(S(=O)(=O)Nc2ccc3c(c2)OCO3)cc1Cl`, with 81.3% (active).
In the case of `CNC(=O)c1c(NC(NC(=O)c2ccco2)C(=O)c2ccc(Cl)cc2)sc2c1CCCC2` (configuration not stated) it was 9.9%; in that of `COc1ccc(OC)c(C(=O)CSc2nnc(-c3cccs3)o2)c1`, -23.7%.
As for `Cc1cc(-c2ccccc2)n2nc(C)c(-c3ccccc3)c2n1`, the cell count reduction is -18.8%.
Regarding `COc1ccc(C)cc1NC(=O)CCS(=O)(=O)c1cccc2nonc12`, the cell count reduction was 0.3%.
As to `NC(=O)CSc1oc(-c2cccs2)nc1S(=O)(=O)c1ccccc1`, the cell count reduction is 72.9% (active).
For `Clc1ccc(CSc2nnc(/C=C/c3ccccc3)o2)c(Cl)c1`, the cell count reduction was -46.7%.
In the case of `O=C(Cc1ccc(S(=O)(=O)N2CCOCC2)s1)NCCC(c1ccccc1)c1ccccc1`, the cell count reduction is 2.4%.
With `O=c1ccn(Cc2ccccc2Cl)cc1`, the cell count reduction is -6.2%.
Then `O=C(/C=C/Nc1ccccc1OC(F)(F)F)C(F)(F)F`, with -22.1%; and `O=C(Nc1ccccc1Cl)O/N=C(/c1ccccc1)c1ccccn1`, with -21.6%; and `CC(Sc1nncn1C)C(=O)Nc1ccccc1-c1ccccc1` (configuration not stated), with 35.5%.
Then `O=C(Cc1ccc(S(=O)(=O)N2CCCC2)s1)NC1CCCCCC1`, with -2.6%; and `N#Cc1c(C(F)(F)F)cc(-c2ccccc2)nc1SCC(=O)N1CCOCC1`, with 11.3%.
For the molecule `N#CC1=C(SCc2ccc(C#N)cc2)N=C(N)C(c2nc(-c3ccccc3)cs2)C12CCCCC2` (configuration not stated), the cell count reduction is 25.2%.
For the molecule `Cc1ccccc1CSCCNC(=O)c1ccc(Cl)c(S(=O)(=O)N2CCOCC2)c1`, the cell count reduction was -18.7%.
In the case of `COc1cccc(-c2nnc(SCCOc3ccc4c(C)cc(=O)oc4c3)o2)c1`, the cell count reduction was 10.8%.
Take `O=C(c1ccc(CN2CCOCC2)cc1)N1CCN(c2ccccc2F)CC1`: the cell count reduction is 2.7%.
In the case of `O=c1[nH][nH]c(C(F)(F)F)c1C=NCc1ccccc1Cl` it was 86.3% (active).
As for `CCOCCCNC(=O)C(NC(=O)c1ccc(=O)[nH]c1)c1ccc(Cl)cc1` (configuration not stated), the cell count reduction is -8.1%.
In the case of `CCCC(O)(c1ccc(OC)cc1)C(CN(C)C)c1ccccc1` (configuration not stated) it was -16.3%; in that of `Cc1[nH]n(-c2cccc(Cl)c2)c(=O)c1-c1ccc(Cl)cc1`, -1.3%; in that of `COc1cc(/C=N/O)cc(Br)c1OCc1cccc(Cl)c1`, -29.3%.
In the case of `COC(=O)CNC(=O)c1ccccc1[N+](=O)[O-]` it was 22.7%; in that of `CC1(C)N=C(c2ccccn2)C(C)(C)N1O`, 10.6%.
On to `COc1ccc(S(=O)(=O)N2CCCC(C(=O)N3CCN(C)CC3)C2)cc1C` (configuration not stated), for which the cell count reduction was -33.6%.
On to `CNS(=O)(=O)c1cnccc1N1CCN(c2cccc(C)c2)CC1`, for which the cell count reduction is -0.7%.
In the case of `CSc1ccc(C#N)cc1NC(=O)c1ccc(Cl)cc1` it was -20.7%.
For the molecule `CCCc1ccc(OCC(=O)NNC(=S)NC(=O)c2ccco2)cc1`, the cell count reduction was -2.4%.
`O=[N+]([O-])c1ccc(Oc2ccc(F)cc2Br)c2ccncc12`: the cell count reduction was 5.4%.
Consider `O=[N+]([O-])c1ccccc1/C=N/n1c(COc2ccccc2)n[nH]c1=S`, for which the cell count reduction was -18.2%.
In the case of `CCc1ccc(CNC(=O)CCc2nc(-c3cccs3)no2)cc1` it was 5.9%; in that of `COc1ccc(C(C#N)Nc2ccc(C)cc2)cc1` (configuration not stated), -28.6%; in that of `COc1ccc(F)cc1S(=O)(=O)Nc1ccc2c(c1)OCO2`, -1.3%.
In the case of `CCCCOC(=O)Nc1sc2nc(C)cc(C)c2c1-n1cccc1` it was -2.8%; in that of `O=C(NC(C(=O)NCCN1CCOCC1)C12CC3CC(CC(C3)C1)C2)C1CCCCC1` (configuration not stated), 0%; in that of `Cc1ccc(-c2csc(SCC(=O)Nc3cc(C)on3)n2)cc1`, 8.8%.
In the case of `O=C(NNC(=O)c1cccnc1)Nc1ccccc1` it was 19.6%.
With `Cc1cc(=O)n2nc(N3CCCC(C(=O)N4CCN(C)CC4)C3)sc2n1` (configuration not stated), the cell count reduction is 85.7% (active).
In the case of `CCOC(=O)C(C)n1cnc2sc(C)c(C)c2c1=O` (configuration not stated) it was -9.7%; in that of `Cc1nc(SCC(=O)c2ccccc2)c([N+](=O)[O-])[nH]1`, -10.8%.
`CC(=O)C1=C(C)NC(=O)NC1c1cc(Br)ccc1OCC#N` (configuration not stated): the cell count reduction was -86.7%.
In the case of `CCOC(=O)COc1ccc(Cl)cc1C1NC(=O)NC(C)=C1C(C)=O` (configuration not stated), the cell count reduction is 87.6% (active).
As for `Cc1nc2c(-c3ccccc3)c(C)[nH]n2c(=O)c1Cl`, the cell count reduction was 86.7% (active).
Then `Cn1c(=O)c2c(ncn2CC(COCc2ccccc2Cl)OCc2ccccc2Cl)n(C)c1=O` (configuration not stated), with 8.7%; and `CCn1c(=O)c(=O)n(CC)c2cc(S(=O)(=O)N3CCc4ccccc43)ccc21`, with 14.3%; and `COCC(C)NC(=O)c1ccc(-n2nc(C(F)(F)F)cc2-c2cccs2)cc1` (configuration not stated), with -9.2%.
For `Cc1c(Br)c([N+](=O)[O-])nn1C(C)C(=O)Nc1nccs1` (configuration not stated), the cell count reduction is 4.9%.
In the case of `O=C(NCCN1CCN(Cc2ccccc2)CC1)c1cc2c(=O)[nH]c3ccccc3c2s1` it was 26.5%.
On to `CCn1nnnc1SCC(=O)c1ccc(C)cc1C`, for which the cell count reduction is -33.9%.
On to `C=CCOc1ccc(Cl)cc1CNCCCN1CCOCC1`, for which the cell count reduction was 6.4%.
Then `O=C(Nc1cccn(Cc2c(Cl)cccc2Cl)c1=O)c1ccc(Cl)cc1`, with -1.3%.
Consider `CC(C)C(C)NC(=O)COc1ncnc2ccccc12` (configuration not stated), for which the cell count reduction was -6.1%.
On to `O=C(NC1=NCCS1)[C@H](Cc1ccccc1)N1C(=O)c2ccccc2C1=O`, for which the cell count reduction was -5.1%.
Then `O=C1/C(=C\Nc2ccccc2)CCN1c1ncccn1`, with -32.2%; and `COc1ccc(C)cc1S(=O)(=O)Nc1cccc(Cl)c1Cl`, with 6.2%.
